# Screens from PubChem.
# This is a sample that favours compounds with a hit; in the whole collection about 6.1% have one here.
# D1 ag – Allosteric Agonists of the Human D1 Dopamine Receptor: qHTS | D(1A) dopamine receptor (Homo sapiens), P21728 | hit rate 1% among 360,000 | HEK293 T-REx D1 cells, calcium flux, agonist mode | activation, % at 2 µM; in the data active means activation above about 30%; further: 0% is about no effect
#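 Tetracycline-induced HEK293 TREx D1 cells, force-coupled to calcium signalling, were dye-loaded with a no-wash calcium kit. Compound was pin-added after a 10 s baseline. Fluorescence was read kinetically at 1 cycle/s for 180 s, with calcium rises flagged as agonism.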
# DRD3 antagonist – qHTS of D3 Dopamine Receptor Antagonist: qHTS; D(3) dopamine receptor (Homo sapiens), P35462; max response, negative = inhibition, %; D3R cells, DiscoveRx beta-arrestin luminescence, antagonist mode; stronger effect = lower value; hit rate 2.5% among 360,000; in the data active means max response below about -50%; further: on the % scale 0 is the no-effect control and ±100 the full control effect
#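 Cells expressing the human receptor were seeded at 1500 cells/well, incubated overnight at 37 degrees C in 5% CO2, then exposed to library compounds with dopamine controls for 90 minutes at 37 degrees C before luminescent detection.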
# D1 PAM – Potentiators of Human D1 Dopamine Receptor: qHTS; potentiation, % at 10 µM; AID 504651, 2011; hit rate 0.036% among 360,000; HEK293 TREx D1 cells, calcium flux, dopamine EC20 potentiation; in the data active means potentiation above about 30%; further: 0% is about no effect
# D1 antagonist – Antagonist of Human D 1 Dopamine Receptor: qHTS; D(1A) dopamine receptor (Homo sapiens), P21728; HEK293 TREx D1 cells, calcium flux, dopamine EC80; stronger effect = lower value; activity change, negative = inhibition, % at 10 µM; hit rate 3.2% among 360,000; in the data active means activity change below about -30%; further: on the % scale 0 is the no-effect control and ±100 the full control effect
#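 Inducible Hek293 Trex D1 cells (tetracycline, overnight, 30 C). Calcium dye 30–90 min RT. Antagonist mode: EC80 dopamine added after 180 s compound read.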
# ERG-DNA inh – qHTS for Small Molecule Inhibitors of the ERG Ets/DNA interaction; Transcriptional regulator ERG (Homo sapiens), P11308; fluorescence polarization, His-ERG Ets domain / labelled DNA; Potency, µM (titrated, usually from 76.9 µM), for the others: top-dose FP activity, negative = inhibition, usual class: inhibitors; hit rate 0.028% among 370,000; AID 624246, 2012; active means well fitted inhibition curve with a large enough effect in the polarisation, with a control signal flat; the % refers to the polarisation;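 further: polarization taken with two DNA probes labelled with fluorescein and Texas red; potency means the concentration at half of the fitted maximal effect; % of control where 0% means no effect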
# Target sequence (P11308 whole entry, looked up, the tested form may be a part): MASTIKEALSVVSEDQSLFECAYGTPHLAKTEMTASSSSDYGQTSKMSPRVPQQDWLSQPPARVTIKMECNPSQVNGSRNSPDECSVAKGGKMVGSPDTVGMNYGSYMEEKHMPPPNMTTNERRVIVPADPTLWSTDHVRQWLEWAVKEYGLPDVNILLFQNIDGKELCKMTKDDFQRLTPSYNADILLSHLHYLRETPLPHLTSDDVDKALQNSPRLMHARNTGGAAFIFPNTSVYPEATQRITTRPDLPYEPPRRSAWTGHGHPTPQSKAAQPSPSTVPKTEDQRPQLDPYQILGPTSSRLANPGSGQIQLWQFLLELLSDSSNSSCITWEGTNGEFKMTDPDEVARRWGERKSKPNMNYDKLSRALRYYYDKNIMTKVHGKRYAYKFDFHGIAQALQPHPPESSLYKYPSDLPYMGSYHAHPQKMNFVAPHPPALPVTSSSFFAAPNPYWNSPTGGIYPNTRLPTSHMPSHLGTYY
#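 His-tagged ERG Ets domain (1 uM in the protein solution; 300mM KCl, 50mM Tris-HCl, 1mM EDTA, 1mM DTT, pH 7.5) received compound, then a probe mix of 5 nM fluorescein-DNA and 100nM Texas-615-DNA. Fluorescence polarization was read for both dyes.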
# DRD3 agonist – qHTS of D3 Dopamine Receptor Agonist: qHTS. AID 652048, 2013. D(3) dopamine receptor (Homo sapiens), P35462. D3R DiscoveRx beta-arrestin cells, luminescence, 90 min. hit rate 0.58% among 410,000. max activation, %; in the data active means max activation above about 30%; further: 0% is about no effect
#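 Agonist-mode cell screen: cells plated at 1500/well and incubated overnight at 37 °C, then exposed to library compounds for 90 min at 37 °C. Detection reagent was added for 30–60 min at room temperature, and luminescence was read.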
# Active calls of the source: *; ? = inconclusive; · = no result given.
SMILES,D1 ag,DRD3 antagonist,D1 PAM,D1 antagonist,ERG-DNA inh,DRD3 agonist
CCOc1ccc2nc(NC(=O)c3nc(SCc4ccccc4C)ncc3Cl)sc2c1,1,·,-2,10,-1%,-13
O=C(NCc1ccco1)c1c(F)c(F)c(F)c(C(=O)NCc2ccco2)c1F,1,15,-2,-33*,5%,5
CC(=O)Nc1ccc(N/C(N)=N/c2nc(C)cc(C)n2)cc1,1,-6,-5,-1,4%,2
CCOc1ccc(C(=O)NCC(=O)OCC(=O)N2C(C)CCCC2C)cc1 (stereo unspecified),0,15,11,7,-2%,-3
COc1ccccc1C(CNC(=O)COc1cc(C)ccc1Cl)N1CCCC1 (stereo unspecified),2,2,-5,30,-1%,-14
O=C1CCC[C@@H]2C[C@@]3(C[C@@H]4CCN1[C@H]24)Nc1cc([N+](=O)[O-])ccc1NC3=NC1CCCCC1,·,?,·,·,1%,-43
COc1ccccc1NC(=O)Nc1ccccc1C(=O)NCCCN1CCOCC1,3,2,-5,2,-1%,-1
O=C(COC(=O)c1cccc(S(=O)(=O)N2CCCCCC2)c1)Nc1ccccc1,6,2,8,19,11%,5
CN1CCN(c2ccc([N+](=O)[O-])cc2NC(=O)c2ccccc2Cl)CC1,2,-5,-7,1,0%,-2
CN1CCN(C(c2cccc(Cl)c2)c2ccccc2Cl)CC1 (stereo unspecified),22,-81*,-2,4,-6%,-22
O=C(NCc1nnnn1-c1ccccc1)c1ccc2ccccc2c1,·,-6,·,·,·,105*
COC(=O)/C=c1/s/c(=C(/C#N)C(=O)N2CCCCC2)n(-c2ccccc2)c1=O,0,-21,-2,1,3%,-5
CCCCCc1ccc(OCCOCCn2c[n+](C)c3ccccc32)c(CCCCC)c1,129*,23,-10,16,-4%,-1
Cc1cc(OCc2cc(C(=O)N(C)CCCN3CCOCC3)no2)cc(C)c1Cl,35*,-3,-18,-16,-1%,-12
CCOC(=O)C1CCN(CCC(=O)Nc2ccccc2Cl)CC1,1,-21,1,3,1%,-29
CCOC(=O)[C@@H]1[C@H]2COc3ccccc3[C@@H]2N2C(=O)N(c3ccccc3)C(=O)[C@@]12C,-1,-27,-1,15,-4%,0
CSc1ncc(C(=O)Nc2cccc(C)c2C)c(C)n1,0,2,-3,-47*,-3%,-7
CC(C)CNC(=O)COC(=O)c1n[nH]c2ccccc12,2,8,4,-51*,7%,2
Cc1ccnc(NS(=O)(=O)c2ccc(NC(=O)C3CC=CCC3C(=O)O)cc2)n1 (stereo unspecified),2,-4,1,-89*,1%,-6
Cc1cccc(-n2ncc3c(NC4CCCCC4)ncnc32)c1,2,7,-7,6,-3%,5
Cc1cccc(N2CCN(C(=O)c3ccoc3C)CC2)c1C,1,7,-5,-16,5%,36*
Cc1ccc(S(=O)(=O)Nc2cccc(C(=O)NCC(c3ccc(F)cc3)N3CCOCC3)c2)cc1 (stereo unspecified),·,-20,·,·,-15%,-10
O=C(NCCc1ccccc1)C1CCCN(c2ncnc3c2nc2n3CCCCC2)C1 (stereo unspecified),1,7,-5,2,17%,-1
CN(CC(=O)Nc1ccc(F)cc1)C(=O)COC(=O)Cc1cccs1,2,-4,-6,3,-4%,0
